PGE2 EP2 inh – blocks the human prostaglandin E2 receptor EP2; P43116; C6 glioma cells expressing human EP2, cAMP TR-FRET; cells stimulated with saturating PGE2; inhibition, % at 25 µM; 260,000 compounds, 0.52% hits;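 active = percent inhibition above 40 after rounding to a whole number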;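 also: rat C6 glioma host cells with rolipram phosphodiesterase inhibitor present; the protocol text gives 20 µM as final concentration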
Cl transport mod – KCC2 (human) Cl- transport modulation | Q9H2X9 | KCC2 cells, thallium flux FluoZin-2 fluorescence | B-score of Tl+ flux slope (higher = more flux/activation; lower = inhibition) at 10 µM | 190,000 compounds, 2.2% hits | AID 1456;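 active = thallium flux slope and its plate-corrected score both differing from the plate sample mean at a set confidence after two filtering rounds, in either direction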;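 also: slope of fluorescence scaled to starting intensity during 10 to 20 s after thallium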
EP2 mod – modulators of human EP2 prostaglandin E2 receptor | AID 940 | induction, % at 25 µM | EP2-expressing cells, cAMP HTRF FRET, PGE2 co-stimulation | 260,000 compounds, 0.83% hits;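 active = compounds whose cAMP rise, as percent of the full-agonist control response, exceeds 60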;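 also: rat C6 glioma line stably carrying human EP2 under a CMV promoter; the protocol text gives 20 µM as final concentration; 100% = response of wells given 1 µM PGE2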
S1P3 antagonist – antagonists of human S1P3 receptor; Q99500; CHO S1P3 NFAT-BLA reporter, FRET fluorescence, antagonist mode; inhibition, % at 4.98 µM; 170,000 compounds, 0.27% hits; AID 485;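 active = inhibition above the plate cutoff, the mean inhibition of test wells on that plate plus 3 SD, cut at about 28% in these data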;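 also: cells challenged with S1P at its EC80 of 0.8 µM; blue over green emission ratio from cleaved BLA substrate after 4 h stimulation; 0% = S1P-stimulated wells and 100% = unstimulated DMSO-only wells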
Target sequence (Q99500 whole entry, looked up): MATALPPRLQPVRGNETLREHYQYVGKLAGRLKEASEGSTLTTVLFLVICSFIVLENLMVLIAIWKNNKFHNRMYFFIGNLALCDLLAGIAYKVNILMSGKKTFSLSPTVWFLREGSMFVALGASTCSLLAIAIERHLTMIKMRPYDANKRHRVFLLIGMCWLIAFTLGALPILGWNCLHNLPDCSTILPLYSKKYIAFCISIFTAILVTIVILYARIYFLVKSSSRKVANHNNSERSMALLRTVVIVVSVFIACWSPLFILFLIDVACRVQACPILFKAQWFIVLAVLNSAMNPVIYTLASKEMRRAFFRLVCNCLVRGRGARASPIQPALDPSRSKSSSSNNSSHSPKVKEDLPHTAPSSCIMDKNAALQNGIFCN
* = called active by the depositor; nt = no result shown; ! = not confirmed by another sample. Shown are actives, neighbours in structure and some others; about 3.1% of the full set was active somewhere.

SMILES | PGE2 EP2 inh | Cl transport mod | EP2 mod | S1P3 antagonist
CCSc1nc(C)nc2sc(C)c(C)c12 | 5.9 | nt | 69.2* | -10.9
O=C(NC(=S)Nc1nc2ccccc2s1)c1cccs1 | 4.9 | 72.3* | -37.7 | 14.2
O=C(COC(=O)C1CCN(C(=O)c2ccc(Cl)cc2)CC1)c1ccco1 | 5.3 | 0.385 | -19.8 | 17.0
Cc1nc(C)c(C(=O)Nc2ccc(Oc3ccccc3)cc2)o1 | 10.8 | -4.01* | -21.7 | -10.3
CSc1nc2ccccc2n1Cc1c(Cl)cccc1Cl | 7.7 | nt | 64.6* | nt
O=S(=O)(c1cc(Cl)ccc1Cl)N1CCN(Cc2ccc3c(c2)OCO3)CC1 | 3.8 | -0.134 | -4.7 | 86.5*
CN1CCN(CCCBr)CC1 | 41.0* | nt | 27.6 | nt
CC1CCCC(C)N1C(=O)Cn1cnc2c(cnn2-c2ccccc2Cl)c1=O (configuration not stated) | 16.1 | nt | -18.6 | nt
Cc1ccc(C(=O)NC(=S)NCC(=O)c2ccccc2)cc1 | 8.6 | nt | -15.2 | nt
CC(C)(C)c1ccc(O)c(N)c1 | 12.7 | -0.366 | 10.8 | nt
O=C(Nc1ccccc1-c1ccccc1)c1cnccn1 | 14.3 | 0.173 | 66.1*! | -29.2
CC(C)[C@]1(Cl)CC[C@H]2[C@]3(C)CCC[C@@](C)(C(=O)O)[C@H]3C[C@@H](Cl)[C@]2(Cl)[C@H]1Cl | 47.6* | nt | 34.9 | nt
CCCNC(=O)C1CC(c2ccc(Cl)cc2)=NO1 (configuration not stated) | 5.6 | nt | -23.4 | nt
O=C(NCc1ccccn1)c1ncoc1-c1ccc(F)cc1 | 5.0 | nt | -84.8 | nt
CS(=O)(=O)c1ccc(Sc2nc3ccccc3s2)c([N+](=O)[O-])c1 | 10.1 | -0.0189 | -17.1 | -8.5
COc1ccc(CNC(=O)CSc2nc3[nH]ncc3c(=O)n2-c2ccccc2Br)cc1 | 2.6 | -0.167 | 17.0 | -24.3
CCc1nc(NCCCO)c2nnn(Cc3ccc(F)cc3)c2n1 | 3.8 | nt | -7.2 | nt
CCOC(=O)c1ccc(CNCc2ccccc2)cc1 | 10.3 | 1.04 | -17.2 | -7.1
O=C(c1nc2ccc([N+](=O)[O-])cc2[nH]c1=O)[C@@H](O)c1ccc2c(c1)OCO2 | 50.4* | nt | 17.4 | nt
CC(=O)c1nnn(-c2ccc(F)cc2)c1NCc1ccc(F)cc1 | nt | nt | -59.3 | nt
CCOC(=O)c1cc2sccc2n1Cc1cccc(F)c1 | 9.4 | nt | 85.4* | nt
NC(=O)CSc1nc2cc(Cl)ccc2s1 | 12.7 | nt | -44.4 | nt
COc1ccc(-c2ncc(CN3CCC(CO)C3)cn2)cc1 (configuration not stated) | 7.6 | nt | -2.4 | nt
CC(C)n1c2ccccc2c2cc([N+](=O)[O-])ccc21 | 7.8 | 0.246 | 64.9* | 0.0
Cc1cccc(NC(=S)N(CCCO)Cc2cc3cc(C)cc(C)c3[nH]c2=O)c1 | 11.4 | nt | -66.3 | nt
SMILES | PGE2 EP2 inh | Cl transport mod | EP2 mod | S1P3 antagonist
O=C(OCC#CCSc1nc2ccccc2s1)C1=CC2C=CC=CC2OC1=O (configuration not stated) | 6.1 | nt | -67.3 | nt
Cc1sc(NC(=O)CCC(=O)O)c(C(N)=O)c1C | 9.3 | nt | -10.7 | nt
C=CCN(CC=C)C(=S)NC(=O)c1ccc([N+](=O)[O-])cc1 | 8.6 | 45.5* | 18.3 | -0.9
c1cncc(CSc2nnc3c4ccccc4nc(C4CCCCC4)n23)c1 | 8.9 | nt | 65.5* | nt
CC1CCCC2(C1)NC(=S)c1c(sc3c1CCCC3)N2 (configuration not stated) | 13.1 | 53.9* | -26.9 | nt
CC(NCCCN(C)C)C(=O)N1CCCCC1C (configuration not stated) | 18.2 | nt | 6.3 | nt
CC(=O)Nc1ccc(NC(=S)NC(=O)c2cc3ccccc3o2)cc1 | 8.4 | 0.101 | 3.9 | -5.7
O=C(Nc1ccc2nn(-c3ccccc3)nc2c1)c1ccco1 | 41.2*! | -0.0576 | -68.9 | nt
CCCN1/C(=C2/SC(=S)N(CC)C2=O)C=Cc2ccccc21 | 10.6 | -0.118 | 62.6* | nt
CCn1c(N2CCC(C(=O)Nc3ccccc3OC)CC2)nc2ccccc21 | nt | nt | 0.3 | nt
CC(C)(C)c1cccc(P(=O)(c2ccccc2)c2ccccc2)c1O | 11.9 | nt | 66.2* | -6.5
C=CCNc1ncnc2scc(-c3ccccc3)c12 | 12.7 | nt | -30.9 | nt
COCCNC(=O)CSc1cc(-c2ccccc2)c2ccc(OC)cc2n1 | 11.3 | -0.242 | 63.4* | -7.8
O=C(N/N=C1\CC2CC=CC12)c1ccccc1Cl (configuration not stated) | 7.0 | 0.35 | 11.6 | 1.4
COc1cccc(/C=N/NC(=S)NC2CC3CCC2C3)c1OC (configuration not stated) | 12.2 | nt | -28.9 | -2.2
CN(C)CCCN1C(=O)C(O)=C(C(=O)c2cc3ccccc3o2)C1c1ccccc1 (configuration not stated) | nt | nt | 62.0* | nt
N#CC(C#N)=C1C=CC=CN1/C(=C\c1ccco1)C(=O)c1ccc(Br)cc1 | 48.8* | 0.822 | -2.3 | 3.2
N#Cc1ccc(N=c2ssnc2Cl)cc1 | 146.6* | nt | -29.4 | nt
CCc1cc2c(C)ccc(C)c2nc1SCC(=O)OC | 15.8 | nt | 86.7* | nt
Cc1cc(Cc2cc(C)cc(C(C)(C)C)c2O)c(O)c(Cc2cc(C)cc(C(C)(C)C)c2O)c1 | 40.5* | nt | 6.6 | nt
Clc1ccc(-c2cc3ccccc3nc2N2CCCC2)cc1 | 10.1 | nt | 63.5* | nt
O=[N+]([O-])c1cc2oc3c(c2c(C=NCc2ccccc2)c1O)CCCC3 | 48.4* | -0.296 | 22.0 | 8.5
CC(=O)c1cn(CC(=O)O)c2ccccc12 | 5.6 | nt | 8.2 | nt
CC12CCC(C(=O)N(Cc3ccccc3)Cc3ccccc3)(OC1=O)C2(C)C (configuration not stated) | 17.9 | nt | 61.2* | nt
O=C(Cc1cccs1)Nc1ccccc1-c1nnn(CC(=O)N2CCc3ccccc3C2)n1 | 8.1 | nt | -68.5 | nt
SMILES | PGE2 EP2 inh | Cl transport mod | EP2 mod | S1P3 antagonist
Cc1cc(=S)[nH]c2c(C)cccc12 | 16.2 | 30.8* | 4.0 | nt
O=C(NC1CCCc2c1cnn2-c1ccc(F)cc1F)c1ccccn1 (configuration not stated) | 45.4* | -0.223 | -28.6 | -11.2
COc1ccc(CC(=O)Nc2nn(C)c3nc4c(C)cccc4cc23)cc1 | 48.4* | -0.858 | -21.7 | -0.4
Cc1cc2cc(CN(C(=S)NCC3CCCO3)C3CCCCC3)c(=O)[nH]c2cc1C (configuration not stated) | 14.1 | nt | -35.0 | nt
COc1cc(/C=C(\C#N)c2nc3ccccc3[nH]2)c([N+](=O)[O-])cc1OCc1ccccc1 | 6.9 | -4.54* | -23.5 | nt
Cc1ccccc1/C=c1\s/c(=C\C(=O)C(C)(C)C)[nH]c1=O | 24.9 | 10.3* | -26.1 | nt

Bioassay records as filed in PubChem BioAssay.
